Max response, Potency and outcome data for 28 compounds are collected here from PubChem BioAssay (NCATS).

One experiment concerns CRL-7250. Nature of the experiment: Cytotoxic Profiling of Annotated Libraries Using Quantitative High-Throughput Screening (AID 1296008). For Max response: % is set by controls: 0 for no effect and ±100 for the full control effect. The note with it: Five cell lines viability, CellTiter-Glo ATP luminescence, 48-72 h; stronger effect = lower value. The method, boiled down:
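Compounds were pin-transferred onto cells and incubated 48 or 72 hr at 37 degree Celsius, 95% humidity. CellTiter-Glo was added, plates sat 10 min at room temperature, then ATP-coupled luminescence was imaged as the viability read-out.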
On the technique in general: ATP-based viability assays read luminescence as a measure of living cells.

In another experiment the test system is PAD. Nature of the experiment: qHTS profiling for inhibitors of Plasmodium falciparum proliferation (AID 504749). Note: potency is the fitted concentration of half-maximal effect. The note with it: P. falciparum in erythrocytes, SYBR Green DNA, 72 h; series mostly up to 28.7 µM. The procedure, abridged: (§1)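 Parasite proliferation within erythrocytes, 72 h exposure. Endpoint: SYBR Green I fluorescence after overnight lysis at room temperature. Controls: 0.29 uM artemisinin, DMSO.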
(Quantitative high-throughput screening tests each substance at several concentrations.)

The subject of the next experiment is PC15. Described as above. As to conditions: P. falciparum in erythrocytes, SYBR Green DNA, 72 h; series mostly up to 28.7 µM. The method, boiled down:
as §1

The test system of another experiment is PC26. The experiment is described as above. The note with it: P. falciparum in erythrocytes, SYBR Green DNA, 72 h; series mostly up to 28.7 µM. The procedure, abridged: as §1
The next experiment concerns PC49. Described as above. The note with it: P. falciparum in erythrocytes, SYBR Green DNA, 72 h; series mostly up to 28.7 µM. The method, boiled down: as §1
The next experiment relates to SC27B. The experiment is described as above. The note with it: P. falciparum in erythrocytes, SYBR Green DNA, 72 h; series mostly up to 28.7 µM. The procedure, abridged:
as §1

Another experiment deals with TAB109. The experiment is described as above. The note with it: P. falciparum in erythrocytes, SYBR Green DNA, 72 h; series mostly up to 28.7 µM. The procedure, abridged: as §1
The next experiment has as its system TAB113. The description is as above. The note with it: P. falciparum in erythrocytes, SYBR Green DNA, 72 h; series mostly up to 28.7 µM. The procedure, abridged: as §1
Another experiment concerns TAB165. The description is as above. The note with it: P. falciparum in erythrocytes, SYBR Green DNA, 72 h; series mostly up to 28.7 µM. The procedure, abridged:
as §1

A further experiment relates to W2. The description is as above. As to conditions: P. falciparum in erythrocytes, SYBR Green DNA, 72 h; series mostly up to 28.7 µM. The procedure, abridged:
as §1

Results filed as inconclusive are left out. Unmarked numbers belong to inactive results. Calls of active or inactive are those of the source. Calls come from the whole dose curve; as a rule, active = well fitted inhibition curve with a large enough effect; inconclusive = small, poorly fitted or top-dose-only effect; inactive = flat fitted curve, though single readings scatter.
Note: nearly all actives have a fitted effect of over 60% in size.

As to `CC(C)(C)c1ccc(CN2CCN(C(c3ccccc3)c3ccc(Cl)cc3)CC2)cc1` (stereo unspecified), in the experiment on CRL-7250, the max response is 1.08%.
On to `O=C(O)Cc1cc(I)c(Oc2ccc(O)c(I)c2)c(I)c1`, for which the Potency result in the experiment on PAD, in the experiment with PC15, with PC26, in the experiment with PC49, in the experiment with SC27B and in the experiment with TAB109 was “inactive” throughout. The Potency entry in the experiment on TAB113, in the experiment with TAB165 and with W2 was “inactive” in each case. Besides, the outcome with CRL-7250 was inactive.
On to `CN(Cc1ccccc1)Cc1ccccc1`, for which the Potency entry with PAD, in the experiment on PC15, with PC26, in the experiment with PC49, in the experiment on SC27B and in the experiment on TAB109 was “inactive” each time. The Potency result with TAB113 and in the experiment with TAB165 was “inactive” throughout.
Regarding `O=[n+]1ccn([O-])c2ccccc21`, the Potency result in the experiment on PAD, with PC15, with PC26, in the experiment on PC49, in the experiment with SC27B and with TAB109 was “inactive” throughout. The Potency result in the experiment with TAB113 and with TAB165 was “inactive” throughout.
As to `COc1ccccc1N1CCN(CCCC(=O)c2ccc(F)cc2)CC1`, the Potency result with PAD, in the experiment with PC15, in the experiment on PC26, with PC49, in the experiment with SC27B and in the experiment with TAB109 was “inactive” throughout. Further, the Potency result with TAB113 and with TAB165 was “inactive” in each case.
Take `C=CC(C)(O)CC/C=C(\C)CCC=C(C)C` (stereo unspecified): the Potency result with PAD, in the experiment on PC15, in the experiment with PC26, with PC49, in the experiment on SC27B and with TAB109 was “inactive” in each case. For the same compound, the Potency entry in the experiment on TAB113 and with TAB165 was “inactive” in each case.
As for `CCOC(=O)C1=C(COCCN)NC(C)=C(C(=O)OC)C1c1ccccc1Cl` (stereo unspecified), the Potency entry in the experiment on PAD, in the experiment on PC15, with PC26, with PC49, in the experiment with SC27B and in the experiment with TAB109 was “inactive” each time. Also, the Potency result in the experiment on TAB113 was “inactive”.
With `O=C(O)CC/C=C\CC[C@@H]1[C@@H](N2CCCCC2)[C@@H](O)C[C@@H]1OCc1ccc(-c2ccccc2)cc1`, the Potency result in the experiment with PAD, with PC15, in the experiment with PC26, with PC49, with SC27B and with TAB109 was “inactive” in each case. The Potency result in the experiment with TAB113 and in the experiment with TAB165 was “inactive” in each case.
As to `C=C1CC[C@H](O)CC1=C/C=C1\CCC[C@]2(C)[C@@H]([C@H](C)/C=C/[C@H](C)C(C)C)CC[C@@H]12`, the max response in the experiment with CRL-7250 was -11.3%.
On to `CC(=O)Oc1cccc2c1C(=O)c1c(OC(C)=O)cc(C(=O)O)cc1C2=O`, for which the Potency result in the experiment with PAD, with PC15, with PC26, in the experiment with PC49, in the experiment with SC27B and in the experiment with TAB109 was “inactive” in each case. The Potency result in the experiment with TAB113, with TAB165 and in the experiment with W2 was “inactive” each time. The max response in the experiment with CRL-7250 is -18.7%.
Turning to `O=P(O)(O)OP(=O)(O)OP(=O)(O)O`, the Potency result with PAD, in the experiment on PC15, with PC26, with PC49, with SC27B and in the experiment on TAB109 was “inactive” throughout. For the same compound, the Potency entry in the experiment on TAB113 and in the experiment with TAB165 was “inactive” in each case.
For `O=C1c2ccccc2C(=O)c2c1ccc(O)c2O`, the Potency entry in the experiment on PAD, in the experiment on PC15, in the experiment with PC26, in the experiment with PC49, in the experiment with SC27B and in the experiment with TAB109 was “inactive” throughout. Moreover, the Potency entry in the experiment on TAB113, in the experiment on TAB165 and with W2 was “inactive” each time. For the same compound, in the experiment with CRL-7250, the max response was -3.43%.
`C[C@]12CC[C@@H]3c4ccc(OC(=O)c5ccccc5)cc4CC[C@H]3[C@@H]1CC[C@@H]2O`: the Potency entry in the experiment on PAD, with PC15, in the experiment on PC26, in the experiment on PC49, with SC27B and in the experiment with TAB109 was “inactive” each time. In addition, the Potency result in the experiment on TAB113 and with TAB165 was “inactive” throughout. Also, in the experiment on W2, the Potency was 10.7 µM (active). Moreover, in the experiment on CRL-7250, the call was inactive.
In the case of `O=C(OCc1ccccc1)c1ccc(O)cc1`, the Potency result in the experiment with PAD, with PC15, in the experiment with PC26, in the experiment with PC49, with SC27B and with TAB109 was “inactive” in each case. The Potency entry with TAB113, in the experiment on TAB165 and in the experiment on W2 was “inactive” each time. The max response in the experiment on CRL-7250 is -9.5%.
As to `CCCCCc1ccc(C)cc1O`, the Potency result in the experiment on PAD, in the experiment with PC15, in the experiment with PC26, with PC49, in the experiment on SC27B and in the experiment with TAB109 was “inactive” each time. For the same compound, the Potency entry with TAB113 is “inactive”.
With `C[C@]12CCC(=O)C[C@@H]1CC[C@@H]1[C@@H]2CC[C@]2(C)C=CC[C@@H]12`, the Potency result in the experiment on PAD, with PC15, in the experiment with PC26, in the experiment with PC49, with SC27B and with TAB109 was “inactive” each time. Further, the Potency entry with TAB113 and with TAB165 was “inactive” in each case.
Regarding `Cc1cc(C)c(NC(=O)C[C@H](CC(=O)O)c2cccc3ccccc23)c(C(=O)N2CCC3(CCCC3)CC2)c1`, the Potency entry in the experiment with PAD, in the experiment on PC15, in the experiment with PC26, in the experiment on PC49, in the experiment on SC27B and in the experiment with TAB109 was “inactive” throughout. The Potency entry in the experiment on TAB113 and in the experiment with TAB165 was “inactive” each time.
Regarding `CCCCCCCCCCCCCCCCCCCCCC(=O)Nc1ccn([C@@H]2O[C@H](CO)[C@@H](O)[C@@H]2O)c(=O)n1`, the Potency result with PAD, in the experiment on PC15, in the experiment on PC26, in the experiment with PC49, in the experiment on SC27B and with TAB109 was “inactive” in each case. Moreover, the Potency entry with TAB113 and in the experiment with TAB165 was “inactive” each time.
For the compound `OC/C=C/c1ccccc1`, the Potency result in the experiment with PAD, with PC15, with PC26, in the experiment on PC49, in the experiment with SC27B and in the experiment with TAB109 was “inactive” in each case. Further, the Potency result in the experiment with TAB113 and in the experiment with TAB165 was “inactive” in each case.
As to `CC/C=C\C/C=C\C/C=C\C/C=C\C/C=C\CCCC(=O)O`, the Potency entry with PAD, with PC15, in the experiment on PC26, in the experiment with PC49, in the experiment with SC27B and in the experiment with TAB109 was “inactive” each time. The Potency result with TAB113 and in the experiment with TAB165 was “inactive” in each case.
For `F[Si-2](F)(F)(F)(F)F`, the Potency entry in the experiment with PAD, in the experiment with PC15, with PC26, in the experiment on PC49, in the experiment with SC27B and in the experiment with TAB109 was “inactive” each time. For the same compound, the Potency result with TAB113 and in the experiment with TAB165 was “inactive” throughout.
`CCCCCCCCCC(=O)NO`: the Potency entry in the experiment on PAD, in the experiment with PC15, in the experiment on PC26, in the experiment on PC49, with SC27B and with TAB109 was “inactive” throughout. Moreover, the Potency entry with TAB113 and in the experiment on TAB165 was “inactive” each time.
Take `Cc1ncc(COP(=O)(O)O)c(CN)c1O`: the Potency entry in the experiment on PAD, with PC15, with PC26, with PC49, in the experiment on SC27B and in the experiment on TAB109 was “inactive” each time. Also, the Potency entry in the experiment on TAB113 and in the experiment on TAB165 was “inactive” in each case.
`CCCCC`: the Potency entry in the experiment with PAD, in the experiment on PC15, in the experiment on PC26, in the experiment with PC49, with SC27B and with TAB109 was “inactive” each time. Further, the Potency entry in the experiment with TAB113 and in the experiment on TAB165 was “inactive” each time.
Consider `O=C(O)c1cc(N=Nc2ccc(O)c(C(=O)O)c2)ccc1O`, for which the Potency result with PAD, with PC15, with PC26, in the experiment on PC49, with SC27B and in the experiment with TAB109 was “inactive” in each case. The Potency entry in the experiment on TAB113 and in the experiment on TAB165 was “inactive” in each case.
Regarding `CCCCC[C@H](O)/C=C/[C@H]1[C@H](O)CC(=O)[C@@H]1C/C=C\CCCC(=O)O`, the Potency result in the experiment on PAD, with PC15, in the experiment on PC26, in the experiment with PC49, with SC27B and in the experiment with TAB109 was “inactive” each time. In addition, the Potency entry in the experiment on TAB113 and in the experiment with TAB165 was “inactive” each time.
In the case of `CC/C=C\C/C=C\C/C=C\C/C=C\C/C=C\C/C=C\CCC(=O)O`, the Potency result in the experiment on PAD, with PC15, in the experiment on PC26, in the experiment on PC49, with SC27B and in the experiment with TAB109 was “inactive” each time. Besides, the Potency result in the experiment with TAB113 and in the experiment on TAB165 was “inactive” each time.
As for `CCN(CC)CCOCCOC(=O)C(CC)(CC)c1ccccc1`, the outcome in the experiment on CRL-7250 was inactive.
